Compounds with a hit are over-represented: about 6.3% of the library has one in this group of screens.
Spn PMK inh = S. pneumoniae PMK inhibition | 65,000 tested, 0.49% active | inhibition, % at 10 µM | AID 539 | purified PMK, PK/LDH-coupled NADH absorbance 340 nm;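 active = top-ranked compounds by inhibition in the single 10 µM screen, taking a fixed number of the strongest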;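 also: 0% = full reaction with DMSO carrier and 100% = background rate without enzyme reaction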
MK inhibit = blocks S. pneumoniae mevalonate kinase. 65,000 tested, 0.48% active. purified MK, PK/LDH-coupled NADH absorbance 340 nm. inhibition, % at 10 µM;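 active = ranked among the strongest by inhibition in the single 10 µM screen, a fixed top-ranked set picked for dose follow-up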
Spn DPM-DC inh = S. pneumoniae DPM-DC inhibition; purified DPM-DC, PK/LDH coupled NADH fluorescence; calls only at 10 µM; 65,000 tested, 0.49% active; AID 556;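 active = the 320 compounds with the highest percent inhibition in the single-dose primary screen, excluding strongly autofluorescent ones, cut at about 32% in these data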;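 also: kinetic rate of NADH fluorescence loss reporting ADP formed by the decarboxylase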
Autofluor 339 = intrinsic fluorescence of library compounds, ex339/em460 – biochemical, MLSMR library, data from DPM-DC assay, artefact control, profiling panel | fluorescence fold increase at 10 µM | 65,000 tested, 5.5% active | AID 709 | compound autofluorescence, ex339/em460 nm, NADH buffer; hits give high values; 1 = no-compound wells, NADH background;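 active = at 10 µM, mean starting fluorescence two-fold or more over control wells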;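 also: signal is the first read of a kinetic run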
Abs 340nm = compounds absorbing at 340 nm; compound absorbance at 340 nm, fold over control; fold change at 10 µM; 65,000 tested, under 10 active; AID 708;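 active = at 10 µM dose, initial 340 nm absorbance at least 2 fold that of control wells; inactive = change under 2 fold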;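 also: initial absorbance extrapolated from kinetic A340 decline of NADH oxidation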
NADH coupling = blocks coupling enzymes of NAD/NADH assays | coupled PK/LDH NADH assays, four targets | IC50, µM (highest dose often 10 µM), without a hit: top-dose inhibition | 65,000 tested, 0.02% active | AID 774;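 active = single-dose screening hits from any of four coupled enzyme assays that gave an IC50 when retested across doses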;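 also: the DPM-DC format reads NADH fluorescence rather than 340 nm absorbance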
* marks the source's active call; other numbers are inactive results; i = inactive; x = no result shown; + = active, no number.

SMILES	Spn PMK inh	MK inhibit	Spn DPM-DC inh	Autofluor 339	Abs 340nm	NADH coupling
CCN(CC)CCN(Cc1cc2cc3c(cc2[nH]c1=O)OCCO3)C(=O)NC1CCCCC1	16.0	8.0	x	3.81*	1.08	12.0%
CCOC(=O)c1ccc(NC(=O)N(CC)CC)cc1	0.0	4.0	i	1.07	1.01	1.0%
COc1ccc(-c2ccc(CCC(=O)O)n2C(C)C)cc1	2.0	4.0	i	2.03*	1.07	7.0%
O=C(O)c1ccc2cc[nH]c2c1	10.0	9.0	i	1.15	1	8.0%
Cc1cc(NCCCN2CCOCC2)n2ncc(-c3ccccc3)c2n1	16.0	10.0	i	2.12*	1.06	12.0%
CC(C)c1cc(NCCN2CCOCC2)n2c(nc3ccccc32)c1C#N	2.0	3.0	i	1.95	1.01	5.0%
COc1ccc(CCn2c(N)c(C#N)c3nc4ccccc4nc32)cc1OC	0.0	8.0	i	1.64	1.01	6.0%
N#Cc1nc(-c2ccccc2F)oc1NCCc1ccccn1	0.0	8.0	x	2.26*	1.1	4.0%
CCOc1ccc(C2c3c(oc4cc(C)c(C)cc4c3=O)C(=O)N2CCCN(C)C)cc1OC (configuration not stated)	28.0*	10.0	i	1.09	1.06	14.0%
CCCc1cc(NCCN2CCOCC2)n2c(nc3ccccc32)c1C#N	9.0	12.0	x	2.34*	1.02	11.0%
CCCCS(=O)(=O)C(=C1Nc2ccccc2N1)S(=O)(=O)CCCC	26.0*	13.0	i	1.24	1.05	15.0%
CCOC(=O)c1[nH]c2ccc(OC)cc2c1NC(=O)CCN1CCCC(C)C1 (configuration not stated)	0.0	x	x	2.25*	1.09	0.0%
CC(Oc1ccc(Cl)cc1Cl)C(=O)Nc1ncccn1 (configuration not stated)	4.0	8.0	i	1.05	1	2.0%
COc1cccc2cc3c(=O)n(-c4ccccc4)nc-3oc12	4.0	7.0	+	0.29	0.97	19.0%
COc1ccc(NC(=O)NCc2cccn2C)c(OC)c1	9.0	1.0	i	1.03	1	3.0%
CCC(NC(=O)c1ccccc1O)c1ccccc1 (configuration not stated)	9.0	10.0	x	3.67*	1.01	10.0%
CSc1nc2ccc3nc(NC(=O)c4cccs4)sc3c2s1	13.0	7.0	x	4.55*	1.08	10.0%
NC(=O)C1CCN(C(=O)C2CCN(S(=O)(=O)c3ccccc3)CC2)CC1	5.0	12.0	i	1.09	1.06	6.0%
Cc1c(C(=O)N2CCCc3ccccc32)oc2ccc(S(=O)(=O)N3CCOCC3)cc12	14.0	0.0	i	1.06	0.98	5.0%
CCOC(=O)N1CCC2(CC1)CC(=O)c1c(ccc3oc(C(=O)O)c(C)c13)O2	10.0	9.0	x	3.38*	1	4.0%
CCOc1ccc(S(=O)(=O)NCc2ccc(F)cc2)c2cccnc12	0.0	1.0	i	3.55*	1.06	10.0%
Cc1cc(S(=O)(=O)NC2CCCCC2)ccc1OCC(=O)NCc1ccccn1	7.0	0.0	i	1.05	0.99	1.0%
CCOC(=O)N1CCC(N2C(=O)c3ccccc3C2Nc2ccc3c(C)cc(=O)oc3c2)CC1 (configuration not stated)	10.0	4.0	x	2.48*	1.06	3.0%
Cn1ccnc1SCC(=O)c1ccc(Br)cc1	15.0	0.0	i	1.08	1	5.0%
Cc1ccc(CNC(=O)c2cc3c(=O)n4cccc(C)c4nc3n(CC3CCCO3)c2=N)cc1 (configuration not stated)	0.0	10.0	x	3.95*	1.02	5.0%
SMILES	Spn PMK inh	MK inhibit	Spn DPM-DC inh	Autofluor 339	Abs 340nm	NADH coupling
Cc1ccc2cccc(OCC(=O)NCc3ccco3)c2n1	9.0	0.0	i	1.05	0.99	3.0%
CCNc1nc(C)c2cc(Br)c(=O)n(CC)c2n1	5.0	7.0	x	2.08*	1.16	6.0%
Cc1ccc(-n2c(CSc3nc(C)cc(C)n3)nnc2SCC(=O)NCc2ccco2)cc1	26.0*	4.0	i	1.05	0.96	11.0%
CCCNC(=O)Cn1cnc2sc(C(=O)NCCN(CC)CC)c(C)c2c1=O	1.0	5.0	i	1.15	1.08	2.0%
O=c1cc(C(F)(F)F)c2sc(N3CCCCC3)nc2[nH]1	17.0	0.0	x	2.12*	1.08	9.0%
CCCCCNC(=O)c1ccc2c(=O)n(CC3CCCO3)c(=O)[nH]c2c1 (configuration not stated)	2.0	0.0	i	2.03*	1.05	1.0%
C/C(N)=C(/C#N)C(=O)CSc1nnnn1-c1ccc(C)cc1	14.0	0.0	i	0.99	1	5.0%
COc1ccc(-c2cc(C(=O)OCC(=O)N3CCCC3)c3ccccc3n2)cc1	19.0	0.0	i	2.9*	1.03	17.0%
C=C(Cl)COc1ccc2c(C)cc(=O)oc2c1	6.0	11.0	i	1.7	1.03	7.0%
COC(=O)c1oc2ccc(OC)cc2c1N	20.0	2.0	i	2.62*	1.01	8.0%
Cc1cc(=O)[nH]c(SCc2nc3ncccn3c2Br)n1	0.0	6.0	x	2.47*	1.03	4.0%
COc1cc(C2C3=C(CC(C)(C)CC3=O)N(C)C(=O)N2C)cc(OC)c1OC (configuration not stated)	6.0	11.0	i	1.07	1.03	6.0%
COc1cc(-c2nc3cnccn3c2Nc2ccc3c(c2)OCCO3)ccc1O	0.0	7.0	i	1.47	1.1	8.0%
N#Cc1cn(-c2ccccc2)nc1-c1cc2ccccc2oc1=O	0.0	6.0	x	2.35*	1.11	3.0%
CC12COC3(C(=O)N4CCN(c5ccccn5)CC4)CC1CCC32C (configuration not stated)	0.0	10.0	i	1.16	1.04	3.0%
CC1Cc2ccccc2N1c1ncnc2c1nnn2Cc1ccccc1 (configuration not stated)	8.0	0.0	i	2.6*	1.08	5.0%
O=C1C(=O)N(CCCn2ccnc2)C(c2cccnc2)/C1=C(/O)c1ccc(Br)cc1 (configuration not stated)	0.0	5.0	i	1.06	1.05	4.0%
CC1CN(C(=O)c2cc3c(s2)CCC3)CC(C)O1 (configuration not stated)	7.0	1.0	i	1.12	1	3.0%
Cc1cccn2c(=O)c3cc(C(=O)NCCN4CCOCC4)c(=N)n(CCc4ccccc4)c3nc12	0.0	0.0	x	2.3*	1.05	0.0%
CCCCCn1c(SCC#N)nc2cc(C(=O)NCC3CCCO3)ccc2c1=O (configuration not stated)	6.0	0.0	+	0.72	1.06	14.0%

Screening results: PubChem, SRMLSC
